Assay outcomes: PubChem, National Center for Advancing Translational Sciences (NCATS)
An excerpt weighted towards active compounds, which were near 4.2% of everything screened.
12-LOX inh: blocks human arachidonate 12S-lipoxygenase | P18054 | purified 12hLO, xylenol orange hydroperoxide absorbance | Potency, µM (highest dose often 108 µM), inactives show at the top dose activity change, negative = inhibition, actives largely listed as inhibitors | 580,000 tested, 1.1% active | AID 1671190
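Purified human 12hLO (150 nM final) in 25 mM Hepes, 0.01% Triton X-100, pH 7.0 was preincubated 15 min at room temperature with compound. Then 40 uM arachidonic acid was added, 30 min. Hydroperoxide was read by Fe-XO absorbance ratio 573/405 nm.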
PLK1 PBD inh: inhibitors of human PLK1 polo-box domain binding; Plk1 PBD binding of FITC phosphopeptide, fluorescence polarization; Potency, µM, for the others: max response, negative = inhibition, hits mostly inhibitors; 360,000 tested, 2.8% active; also: series mostly up to about 57 µM; nearly all actives have a fitted effect of over 65% in size
Target sequence (P53350 whole entry, looked up, the tested form may be a part): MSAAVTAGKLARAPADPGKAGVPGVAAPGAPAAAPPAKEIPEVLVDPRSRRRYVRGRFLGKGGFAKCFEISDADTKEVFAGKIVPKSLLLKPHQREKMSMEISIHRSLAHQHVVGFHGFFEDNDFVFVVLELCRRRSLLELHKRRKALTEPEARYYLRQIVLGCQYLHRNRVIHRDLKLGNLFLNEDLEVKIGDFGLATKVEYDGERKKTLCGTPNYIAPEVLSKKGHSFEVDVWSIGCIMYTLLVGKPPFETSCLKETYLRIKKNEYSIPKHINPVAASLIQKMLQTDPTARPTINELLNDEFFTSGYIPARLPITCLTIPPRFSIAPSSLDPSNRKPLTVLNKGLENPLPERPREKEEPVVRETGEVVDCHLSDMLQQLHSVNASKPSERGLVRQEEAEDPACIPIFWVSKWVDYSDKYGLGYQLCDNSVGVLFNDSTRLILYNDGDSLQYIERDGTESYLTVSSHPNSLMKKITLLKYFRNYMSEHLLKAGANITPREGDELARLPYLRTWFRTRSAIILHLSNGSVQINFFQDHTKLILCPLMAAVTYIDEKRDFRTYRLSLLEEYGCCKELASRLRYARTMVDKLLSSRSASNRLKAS
VDR inhibitor: blocks the human vitamin D receptor. AID 504847. VDR-SRC2-3 peptide fluorescence polarization, 2 h. 400,000 tested, 0.93% active. Potency, µM, inactives show max response, negative = inhibition, usual class: inhibitors. P11473
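Fluorescence polarization assay of small-molecule disruption of VDR binding to coregulator peptide SRC2-3. Compounds and controls pin-transferred, then read after 2 h incubation at ambient room temperature.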
Sfp PPTase inh: inhibitors of Bacillus subtilis Sfp phosphopantetheinyl transferase; Q9F4F7; Biochemical Sfp PPTase activity, qHTS; Potency, µM, for the others: largest response in the series, negative = inhibition, most hits filed as inhibitors; 310,000 tested, 3.5% active; AID 1490;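 also: the enzyme is Sfp with the accession as filed and its product quenches rhodamine fluorescence; 0% = enzyme reaction without inhibitor and -100% = no enzyme wells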
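Sfp 15 nM + cpd, 15 min RT; start w/ rhodamine-CoA 5 uM, BHQ-2-YbbR 12.5 uM (final); 50 mM Hepes pH 7.6, 10 mM MgCl2, 0.01% NP-40, 0.01% BSA; read 525/598 nm at 0 and 30 min.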
The depositor's hits bear a star; ? = inconclusive; nt = not tested or not shown; [ ] = remark or other dose. Calls follow the shape of the dose curve; as a rule, active = well fitted curve in the direction sought with a large enough effect; inconclusive = small, poorly fitted or top-dose-only effect, or another doubt; inactive = no such curve, though single readings can be large; an effect the other way counts as inactive or inconclusive. Unless noted, % is scaled to controls: 0 for no effect and ±100 for the full control effect; potency is read from the fitted curve at half-maximal effect.

SMILES | 12-LOX inh | PLK1 PBD inh | VDR inhibitor | Sfp PPTase inh
CCOC(=O)Cn1c2ccc(F)cc2c2nc(C)sc21 | -7% | -7% | ? | -12%
CCOC(=O)C1CCN(C(c2ccc(C)cc2)c2c(O)cc(C)n(CCOC)c2=O)CC1 (configuration not stated) | -4% | nt | -3% | nt
COc1ccc(-n2nnnc2S(=O)(=O)CC(=O)N2CCCCC2)cc1 | nt | 12µM* | ? | -13%
CC(=O)Nc1nc(CC(C)C)cc(-c2ccco2)c1C#N | 13µM* | 1% | 0% | 4%
COc1ccc(Cl)cc1C(=O)N1CCC2(CC1)CN(C)CCN2C | 57% | nt | nt | nt
CCCc1cc(=O)n2[nH]c(-c3ccc(C)cc3)cc2n1 | 0% | 0% | -12% | 13%
CC(C)n1cnnc1-c1nn(C)c2c1CN(C(=O)CCc1c[nH]c3ccccc13)CC2 | 0% | nt | nt | nt
CC1CCc2c(sc3ncnc(SCC(=O)c4ccccc4)c23)C1 (configuration not stated) | 0% | 13µM* | 1% | -1%
COc1ccc(-c2cc3c(cn2)CN(Cc2ccncc2)CCN3)cc1 | 77%[176 µM] | nt | nt | nt
CC(C)(C)c1cc(C[C@@H]2CC[C@H](O)[C@@H](CNC3CCNCC3)O2)no1 | 36%[176 µM] | nt | nt | nt
CN1C=CC=C/C1=C1\SC(=S)N(C2CCCCC2)C1=O | 0% | -5% | -21% | -18%
CCN(CC)S(=O)(=O)c1cc([N+](=O)[O-])ccc1NNC(=O)Nc1ccccc1OC | ? | -24% | 0% | 50µM*
COc1ccccc1OCCNc1nc2c(c(=O)n(C)c(=O)n2C)n1C | 13% | 19µM* | ? | 16%
O=C(Cc1ccc2c(c1)OCCCO2)NC1CCCc2c1[nH]c1ccccc21 (configuration not stated) | 50µM* | nt | nt | nt
O=C(C1=NOC2(C1)C(=O)Nc1ccccc12)N1CCCCC1 (configuration not stated) | -11% | -4% | nt | nt
COc1ccc(-n2c(=S)[nH]c3[nH]ncc3c2=O)cc1 | 15% | -10% | -3% | 50µM*
Nn1c(SCc2cn3cc(Cl)ccc3n2)nnc1-c1ccncc1 | ? | 11µM* | ? | -19%
O=C(O)c1cccc(S(=O)(=O)Nc2ccc(O)c(Sc3nc4ccccc4s3)c2)c1 | ? | 21µM* | -27% | -2%
CCOC(=O)c1sc(N2C(=O)C(O)=C(C(=O)c3ccc(C)o3)C2c2ccc(OC)c(OC)c2)nc1C (configuration not stated) | -49% | ? | -14% | 12%
CN(C)CCCN(C(=O)c1ccc(S(=O)(=O)N(C)C)cc1)c1nc2cc3c(cc2s1)OCO3 | -11% | -15% | 4% | -1%
CC(C)(C)OC(=O)CN1C(=O)S/C(=C\c2ccc(-c3cccc(C(=O)O)c3)o2)C1=O | nt | nt | nt | 7%
O=C(OCC(=O)N1CCCC1=O)c1nc(Cl)ccc1Cl | -17% | 0% | 3% | nt
CC(NS(=O)(=O)c1cc2c3c(c1)CCN3C(=O)CC2)c1ccccc1 (configuration not stated) | ? | -3% | nt | nt
CC(C)Cc1nnc(NS(=O)(=O)c2ccccc2)s1 | -29% | ? | nt | nt
O=S(=O)(Nc1ccc(O)c(Sc2nc3ccccc3s2)c1)c1cccc2ccccc12 | -13% | 0% | -29% | 10%
SMILES | 12-LOX inh | PLK1 PBD inh | VDR inhibitor | Sfp PPTase inh
Cc1ccc(C)c(OCC(=O)N/N=C/c2c(C)nn(-c3ccccc3)c2Cl)c1C | 14% | -6% | -1% | 27%
Cc1ccc(S(=O)(=O)N2CCOCC2)cc1C(=O)Nc1nc(-c2ccccn2)cs1 | ? | 17µM* | ? | nt
CCC(C)NCCOCCOc1ccc(Cl)c2ccccc12 (configuration not stated) | ? | -2% | 2% | 20µM*
O=C(COc1ccc([N+](=O)[O-])cc1)N/N=C/c1ccccn1 | 15% | 1% | 12% | 79µM*
Cc1ccc(S(=O)(=O)Nc2cc(C)c(O)c(Sc3n[nH]c(C)n3)c2)cc1 | ? | -8% | -22% | 71µM*
CCCCc1ncc(CN2CCC(n3nccc3NC(=O)c3ccccc3OC)CC2)[nH]1 | 1% | 24µM* | ? | 1%
O=c1c2ccccc2oc2cc(O)c(C3COCC(CO)C(O)C(O)C3O)c(O)c12 (configuration not stated) | nt | nt | nt | 79µM*
CCCCn1c(-c2csc(CC)c2)n[nH]c1=S | 50µM* | -13% | -7% | 20µM*
COc1ccc(N=c2ssnc2Cl)cc1 | nt | 1.7µM* | ? | 8.9µM*
CC(C)(C)CN1CC2(C1)C(=O)N(CCCN1CCCC1=O)C(=O)[C@@H]1C[C@@H](O)CN12 | 5%[176 µM] | nt | nt | nt
COc1ccc(CC(=O)Nc2cc(S(=O)(=O)N3CCOCC3)ccc2N2CCOCC2)cc1OC | -3% | -6% | -15% | nt
O=C(NC(=S)Nc1ccc(Cl)c(C(=O)O)c1)c1ccc(OCc2ccccc2)cc1 | 3.5µM* | ? | -26% | ?
O=C(Oc1ccccc1)n1c(=S)oc2ccccc21 | ? | 21µM* | -20% | -7%
CN1CCN(C(c2ccc(F)cc2)c2ccc3cccnc3c2O)CC1 (configuration not stated) | nt | ? | -17% | nt
S=c1sc2c(s1)SCCCS2 | 32µM* | nt | nt | nt
CCN1C(=O)C2CC3(CCN(C(=O)c4ccoc4)CC3)CN2C1=O (configuration not stated) | 13% | nt | nt | nt
O=C(C=Cc1ccccc1)c1cc(Br)ccc1O | ? | -22% | ? | nt
Cc1oc2cc3oc(=O)c(CC(=O)N[C@H](C(=O)N[C@@H](C(=O)O)c4ccccc4)C(C)C)c(C)c3cc2c1C | -9% | -6% | -7% | -8%
NC(=O)[C@H](Cc1ccccc1)N1CC[C@H]2CN(C(=O)c3ccccc3)CC[C@H]2CC1=O | 32%[176 µM] | nt | nt | nt
Cc1nnc(N/N=C/c2ccc(-c3ccc(Br)cc3)o2)n1N | -6% | -22% | -26% | 56µM*
Cc1cc(Br)ccc1OCCNCc1ccccc1 | 6.3µM* | 0% | -5% | -5%
Cc1ccc(Nc2nc(-c3ccc(C)cc3)c(CC(=O)O)s2)cc1 | 40µM* | -16% | -11% | -12%
COc1ccc(Oc2ncc3nc(-c4ccc(F)cc4)c(=O)n(C[C@H]4CCCO4)c3n2)cc1 | ? | nt | 1% | 1%
CC(C)N1C(=O)/C(=C/c2nc3ccccc3c(=O)n2-c2ccccc2)c2ccccc21 | ? | -10% | 71µM* | -9%
COc1ccc(C(=O)NCC2(COc3ccc(C(F)(F)F)cn3)C[C@@H](O)[C@@H](O)C2)cc1 (some centres not stated) | 109% | nt | nt | nt
SMILES | 12-LOX inh | PLK1 PBD inh | VDR inhibitor | Sfp PPTase inh
COc1ccc(-c2nsc(SCC(=O)Nc3cc(C)on3)n2)cc1 | -2% | 9.5µM* | ? | 16µM*
Cc1cccc(N/N=C/c2ccncc2)c1 | 45µM* | 3% | -2% | 3%
COC(=O)c1nn(-c2ccc(OC)cc2)c(=O)c2c(N)sc(C)c12 | ? | 24µM* | ? | 35µM*
Cn1c(=O)c(Oc2ccc(F)cc2F)cc2cnc(NC3CCOCC3)nc21 | 17µM* | nt | nt | nt
N#CC1=C(N)OC2=C(CCC/C2=C/c2ccoc2)C1c1ccoc1 (configuration not stated) | nt | nt | nt | 40µM*
CC1=CC(=O)C(C(=O)/C=C/c2ccc(C)s2)C(=O)O1 (configuration not stated) | 14µM* | nt | nt | nt
O=C(NCCCN1CCCC1=O)c1c(O)nc2sccn2c1=O | ? | -1% | -9% | nt
Cc1noc([C@H]2CCN(CC3CC3)C[C@H]2NC(=O)C2CC2)n1 | 67% | nt | nt | nt
